From PubChem BioAssay (EPA / NIEHS)
Results filed as inconclusive are left out. Active and inactive are the calls of the source. The calls were made as follows, unless noted: active = hit-call score of the fitted dose curve at least 0.9, where 1 is the maximum; inconclusive = response in the unintended direction; inactive = score below 0.9.

Assays:
[1] = molecular target: Retinoic acid receptor alpha (Homo sapiens) (UniProt P10276); assay: ATG_DR5_RAR_CIS: Attagene CIS-FACTORIAL HepG2 Assay for human Retinoic Acid Receptor Alpha (RARE), DR5 submotif (AID 2282934; active = hit-call score of the fitted dose curve at least 0.9, where 1 is the maximum; inactive = score below 0.9); conditions: HepG2 Attagene cis-factorial RARE DR5 reporter, mRNA; actives raise or lower the signal
How it was run: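 HepG2 cells transiently transfected with multiplexed reporter units under cis (DR5 RARE) promoters, so endogenous transcription factor activity is measured. After 24 h compound exposure, reporter mRNA is quantified by RT-PCR with fluorescent labelling and capillary electrophoresis; bidirectional fitting versus DMSO.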

[2] = molecular target: Glucocorticoid receptor (Homo sapiens) (UniProt P04150); assay: ATG_GR_TRANS: Attagene TRANS-FACTORIAL HepG2 Assay for human Glucocorticoid Receptor (GR) (AID 2282978); conditions: HepG2 Attagene TRANS GR reporter, mRNA transcription;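 also: activators score as hits since higher reporter transcript over DMSO is fitted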
How it was run: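 In this trans-factorial format, exogenous NR-GAL4 chimeric proteins in transfected HepG2 cells regulate GAL4-UAS reporter transcription. After 24 h treatment, reporter mRNA induction relative to DMSO is read by RT-PCR and capillary electrophoresis.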

[3] = molecular target: Cellular tumor antigen p53 (Homo sapiens) (UniProt P04637); assay: ATG_p53_CIS: Attagene CIS-FACTORIAL HepG2 Assay for human p53 Transcription Factor (AID 2282994; active = hit-call score of the fitted dose curve at least 0.9, where 1 is the maximum; inactive = score below 0.9); conditions: HepG2 p53 cis-element reporter, Attagene mRNA; actives raise or lower the signal
How it was run: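 HepG2 cells transiently transfected with cis-regulated multiple reporter transcription units, dosed 24 h. Reporter mRNA measured by RT-PCR, 6-FAM primer extension, HpaI digestion and capillary electrophoresis; bidirectional fit relative to DMSO.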

[4] = molecular target: human Peroxisome Proliferator-activated Receptor delta (PPARd), PPARD (gene 5467) (UniProt Q03181); assay: ATG_PPARd_TRANS: Attagene TRANS-FACTORIAL HepG2 Assay for human Peroxisome Proliferator-activated Receptor delta (PPARd) (AID 2283002)
How it was run: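 HepG2 cells transiently transfected with multiplexed GAL4-UAS reporter units and exogenous chimeric NR-Gal4 proteins; 24 h compound exposure. Reporter mRNA measured by RT-PCR, 6-FAM labelling, HpaI digestion and capillary electrophoresis; gain of signal versus DMSO.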

[5] = molecular target: human RAR-related Orphan Receptor beta (RORb), RORB (gene 6096) (UniProt Q92753); assay: ATG_RORb_TRANS: Attagene TRANS-FACTORIAL HepG2 Assay for human RAR-related Orphan Receptor beta (RORb) (AID 2283010)
How it was run: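 HepG2 cells transiently transfected with GAL4-UAS reporter units expressing chimeric NR-Gal4 protein; reporter mRNA measured 24 h after dosing by RT-PCR, 6-FAM labelling and capillary electrophoresis. Gain-of-signal fitted relative to DMSO baseline.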

[6] = molecular target: human Vitamin D Receptor (VDR), VDR (gene 7421) (UniProt P11473); assay: ATG_VDR_TRANS: Attagene TRANS-FACTORIAL HepG2 Assay for human Vitamin D Receptor (VDR) (AID 2283022)
How it was run: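 Transactivation by an exogenous VDR-Gal4 chimera in transiently transfected HepG2 cells was measured as reporter transcript level 24 hours after chemical treatment. RT-PCR products were analysed by capillary electrophoresis and fitted in the positive direction relative to DMSO.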

[7] = ATG_XTT_Cytotoxicity: Cytotoxicity Assessment in the Attagene TRANS-FACTORIAL HepG2 Assay (AID 2283584)
How it was run: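 Viability endpoint from XTT after 24 h chemical exposure of reporter-transfected human HepG2 liver cells; signal loss fitted relative to DMSO negative control.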

[8] = TOX21_p53_BLA_p3_viability: Viability Assessment in the Tox21 HCT-116 p53 Agonism Beta-lactamase Assay, Phase 3 (AID 2283593);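 also: cells exposed to compound for 16 h before reading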
How it was run: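 HCT-116 cells (4000/well) rested 5 h at 37C, then got DMSO compounds by pin tool (217-fold dilution) for 16 h at 37C, 5% CO2. After the bla read, CellTiter-Glo was added and luminescence read at 30 min, room temperature.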

[9] = TOX21_p53_BLA_p4_viability: Viability Assessment in the Tox21 HCT-116 p53 Agonism Beta-lactamase Assay, Phase 4 (AID 2283597);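 also: hits lower the luminescence signal meaning cytotoxicity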
How it was run: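 Following a 16 h exposure at 37C, the treated HCT116 wells were first read for the FRET ratio. They were then lysed with CellTiter-Glo, and ATP luminescence was recorded after 30 min at room temperature.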

[10] = CCTE_Harrill_HTTr_Viability_MCF7: CCTE's 6-hour Cell Viability Assessment for the High-Throughput Transcriptomics (HTTr) Platform, in MCF-7 cells cultured in DMEM + 10% fetal bovine serum, Harrill Lab (AID 2284010; active = hit-call score of the fitted dose curve at least 0.9, where 1 is the maximum; inactive = score below 0.9)
How it was run: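 MCF-7 cells in DMEM + 10% FBS, 384-well, exposed 6 h to an eight-point dilution series. Membrane integrity scored by high-content imaging of propidium iodide exclusion; bidirectional fit versus DMSO.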

[11] = molecular target: Bile acid receptor (Homo sapiens) (UniProt Q96RI1); assay: ATG_IR1_CIS: Attagene CIS-FACTORIAL HepG2 Assay for human Nuclear Receptor Subfamily 1 Group H Member 4 (NR1H4), IR1 submotif (AID 2282946; active = hit-call score of the fitted dose curve at least 0.9, where 1 is the maximum; inactive = score below 0.9); conditions: IR1 reporter transcription, actives raise or lower the signal
How it was run: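 Transient MRTU transfection, HepG2; 24 h dosing; RNA → RT-PCR → 6-FAM primer extension → HpaI digest → capillary electrophoresis fluorescence. Gain/loss of signal fitted relative to DMSO.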

[12] = ATG_PPRE_CIS: Attagene CIS-FACTORIAL HepG2 Assay for human Peroxisome Proliferator-activated Response Element (PPRE) (AID 2282958; active = hit-call score of the fitted dose curve at least 0.9, where 1 is the maximum; inactive = score below 0.9); conditions: HepG2 PPRE cis-element reporter, Attagene transcription factor profiling; actives raise or lower the signal
How it was run: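 Cells are first transfected transiently with the multiplexed reporter library, then dosed for 24 h. Total RNA is reverse-transcribed, amplified, fluorescently end-labeled and HpaI-cut before capillary electrophoresis; activity is fitted bidirectionally against DMSO controls.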

[13] = molecular target: Oxysterols receptor LXR-alpha (Homo sapiens) (UniProt Q13133); assay: ATG_LXRa_TRANS: Attagene TRANS-FACTORIAL HepG2 Assay for human Liver X Receptor alpha (LXRa) (AID 2282980); conditions: HepG2 Attagene TRANS reporter, LXRa transactivation
How it was run: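 Chemical-induced reporter mRNA measured by RT-PCR with fluorescent labelling and capillary electrophoresis after 24 h dosing of transiently transfected HepG2 cells expressing exogenous NR-Gal4 chimeras; increases scored against DMSO baseline.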

[14] = molecular target: human RAR-related Orphan Receptor gamma (RORg), RORC (gene 6097) (UniProt P51449); assay: ATG_RORg_TRANS: Attagene TRANS-FACTORIAL HepG2 Assay for human RAR-related Orphan Receptor gamma (RORg) (AID 2283011);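 as to AC50: potency for induction of reporter transcripts above DMSO so activators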
How it was run: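 Reporter transcripts from a transfected RORg-GAL4 chimera in HepG2 cells were quantified 24 h after dosing by RT-PCR, 6-FAM labelling, HpaI digestion and capillary electrophoresis; increases over DMSO baseline were fitted.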

[15] = TOX21_p53_BLA_p2_viability: Viability Assessment in the Tox21 HCT-116 p53 Agonism Beta-lactamase Assay, Phase 2 (AID 2283591);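 also: compound exposure lasted 16 h at 37 °C; actives lower the ATP signal meaning cytotoxicity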
How it was run: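 HCT-116 p53-bla cells (4000/well) rested 5 h at 37C, then received compounds in DMSO (217-fold dilution) for 16 h at 37C, 5% CO2. After the CCF4 read, CellTiter-Glo was added; ATP luminescence was read after 30 min at room temperature.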

[16] = molecular target: Oxysterols receptor LXR-beta (Homo sapiens) (UniProt P55055); assay: ATG_LXRb_TRANS: Attagene TRANS-FACTORIAL HepG2 Assay for human Liver X Receptor beta (LXRb) (AID 2282981); conditions: HepG2 Attagene TRANS GAL4-LXRb reporter, mRNA
How it was run: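 In this TRANS format, exogenous chimeric NR-Gal4 protein activity, not endogenous factors, drives reporter expression in transfected human HepG2 cells. Exposure lasted 24 h; reporter mRNA was read by fluorescent capillary electrophoresis.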

[17] = ACEA_ER_AUC_viability: ACEA Biosciences xCELLigence Real-Time Cell Analysis on Estrogen Receptor Agonism for Viability (AID 2283782);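 also: continuous compound exposure with impedance area under curve over 80 h; hit means loss of impedance signal meaning reduced cell growth or viability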
How it was run: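 T-47D human breast cells in phenol red-free RPMI1640 with 10% charcoal-stripped FBS were dosed with an 8-point 1:4 dilution series from 100 uM top final concentration, in duplicate. Impedance-based growth was followed for 80 h; AUC analysed versus DMSO.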

[18] = ATG_M_19_TRANS: Attagene TRANS-FACTORIAL HepG2 Assay for M19 Transcription Factor (Internal Marker) (AID 2282974); conditions: HepG2 Attagene TRANS-FACTORIAL M19 internal marker reporter
How it was run: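 Cells: human HepG2, transiently transfected with multiplexed reporter transcription units. Exposure: 24 h. Detection: RT-PCR of reporter mRNA with capillary electrophoresis. Analysis: gain-of-signal vs DMSO.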

[19] = molecular target: Nuclear receptor subfamily 1 group I member 3 (Homo sapiens) (UniProt Q14994); assay: ATG_CAR_TRANS: Attagene TRANS-FACTORIAL HepG2 Assay for human Constitutive Androstane Receptor (CAR) (AID 2282969); conditions: HepG2 Attagene TRANS-FACTORIAL CAR reporter;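 also: activators raise reporter mRNA above DMSO so AC50 marks induction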
How it was run: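 HepG2 cells transiently transfected with multiplexed GAL4-UAS reporter units expressing chimeric NR-Gal4 proteins; compound exposure 24 h. Reporter mRNA measured by RT-PCR, 6-FAM labelling, HpaI digestion and capillary electrophoresis; gain-of-signal fitted against DMSO baseline.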

[20] = ATG_GAL4_TRANS: Attagene TRANS-FACTORIAL HepG2 Assay for GAL4 (Internal Marker) (AID 2282976); conditions: HepG2 Attagene TRANS GAL4 internal marker reporter
How it was run: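 In transfected human HepG2 liver cells dosed 24 h, GAL4 reporter mRNA serves as a baseline marker. Detection by RT-PCR with fluorescent capillary electrophoresis, activity fitted upward relative to DMSO.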

Measured: AC50

human Vitamin D Receptor (VDR), VDR (gene 7421), sequence (P11473 whole entry, looked up, the tested form may be a part): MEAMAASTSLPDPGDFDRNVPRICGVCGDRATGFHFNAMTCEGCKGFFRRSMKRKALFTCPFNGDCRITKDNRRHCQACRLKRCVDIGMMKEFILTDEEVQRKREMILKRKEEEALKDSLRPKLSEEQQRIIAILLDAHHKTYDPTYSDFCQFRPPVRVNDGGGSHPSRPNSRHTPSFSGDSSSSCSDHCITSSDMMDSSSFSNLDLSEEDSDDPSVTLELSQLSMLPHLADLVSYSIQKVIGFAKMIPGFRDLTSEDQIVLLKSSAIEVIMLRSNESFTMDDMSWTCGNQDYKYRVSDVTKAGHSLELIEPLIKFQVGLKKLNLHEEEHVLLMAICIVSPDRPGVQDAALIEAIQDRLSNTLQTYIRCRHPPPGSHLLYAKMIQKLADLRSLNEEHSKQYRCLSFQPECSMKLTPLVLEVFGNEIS
Cellular tumor antigen p53 (Homo sapiens), sequence (P04637 whole entry, looked up): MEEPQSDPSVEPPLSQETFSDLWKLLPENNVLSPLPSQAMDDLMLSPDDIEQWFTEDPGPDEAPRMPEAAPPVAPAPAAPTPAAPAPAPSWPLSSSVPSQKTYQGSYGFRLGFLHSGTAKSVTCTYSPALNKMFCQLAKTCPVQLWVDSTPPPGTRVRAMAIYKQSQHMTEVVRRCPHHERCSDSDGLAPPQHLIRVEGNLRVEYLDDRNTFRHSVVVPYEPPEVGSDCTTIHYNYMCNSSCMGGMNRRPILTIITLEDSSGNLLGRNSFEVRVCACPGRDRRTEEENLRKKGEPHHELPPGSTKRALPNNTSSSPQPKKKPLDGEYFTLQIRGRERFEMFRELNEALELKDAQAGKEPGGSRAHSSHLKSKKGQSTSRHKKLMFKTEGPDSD
Oxysterols receptor LXR-beta (Homo sapiens), sequence (P55055 whole entry, looked up, the tested form may be a part): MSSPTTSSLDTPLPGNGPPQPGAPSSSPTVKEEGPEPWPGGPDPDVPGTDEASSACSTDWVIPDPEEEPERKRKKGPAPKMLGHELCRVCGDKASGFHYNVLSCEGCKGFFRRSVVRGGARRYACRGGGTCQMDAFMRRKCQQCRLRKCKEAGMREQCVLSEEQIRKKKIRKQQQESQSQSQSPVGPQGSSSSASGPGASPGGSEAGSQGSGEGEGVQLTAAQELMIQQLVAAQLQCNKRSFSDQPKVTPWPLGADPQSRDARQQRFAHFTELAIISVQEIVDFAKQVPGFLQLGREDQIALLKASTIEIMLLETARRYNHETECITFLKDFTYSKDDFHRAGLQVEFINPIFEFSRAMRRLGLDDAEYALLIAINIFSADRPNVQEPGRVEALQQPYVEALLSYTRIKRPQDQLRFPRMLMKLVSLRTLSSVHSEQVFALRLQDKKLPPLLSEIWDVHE
Glucocorticoid receptor (Homo sapiens), sequence (P04150 whole entry, looked up, the tested form may be a part): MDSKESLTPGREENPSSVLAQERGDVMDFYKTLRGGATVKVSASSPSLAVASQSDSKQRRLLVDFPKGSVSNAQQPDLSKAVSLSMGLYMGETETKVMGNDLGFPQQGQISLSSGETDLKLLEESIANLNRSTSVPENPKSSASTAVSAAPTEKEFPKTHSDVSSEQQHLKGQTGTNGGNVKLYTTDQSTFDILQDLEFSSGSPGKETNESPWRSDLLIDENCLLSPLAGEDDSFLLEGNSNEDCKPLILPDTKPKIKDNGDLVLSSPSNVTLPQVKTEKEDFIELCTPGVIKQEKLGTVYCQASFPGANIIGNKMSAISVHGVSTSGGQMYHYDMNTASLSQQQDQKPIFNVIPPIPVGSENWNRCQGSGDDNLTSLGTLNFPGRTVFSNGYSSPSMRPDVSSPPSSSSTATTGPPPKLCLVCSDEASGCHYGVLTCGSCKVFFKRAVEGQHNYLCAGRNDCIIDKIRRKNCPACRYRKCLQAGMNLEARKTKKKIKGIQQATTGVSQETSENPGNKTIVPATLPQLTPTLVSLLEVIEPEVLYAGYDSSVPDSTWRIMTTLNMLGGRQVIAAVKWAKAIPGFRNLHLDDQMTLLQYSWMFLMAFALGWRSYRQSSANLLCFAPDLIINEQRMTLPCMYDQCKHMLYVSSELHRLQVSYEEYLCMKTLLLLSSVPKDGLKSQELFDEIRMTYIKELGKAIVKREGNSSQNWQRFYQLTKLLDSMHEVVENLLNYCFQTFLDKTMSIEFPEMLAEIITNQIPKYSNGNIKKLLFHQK
Oxysterols receptor LXR-alpha (Homo sapiens), sequence (Q13133 whole entry, looked up, the tested form may be a part): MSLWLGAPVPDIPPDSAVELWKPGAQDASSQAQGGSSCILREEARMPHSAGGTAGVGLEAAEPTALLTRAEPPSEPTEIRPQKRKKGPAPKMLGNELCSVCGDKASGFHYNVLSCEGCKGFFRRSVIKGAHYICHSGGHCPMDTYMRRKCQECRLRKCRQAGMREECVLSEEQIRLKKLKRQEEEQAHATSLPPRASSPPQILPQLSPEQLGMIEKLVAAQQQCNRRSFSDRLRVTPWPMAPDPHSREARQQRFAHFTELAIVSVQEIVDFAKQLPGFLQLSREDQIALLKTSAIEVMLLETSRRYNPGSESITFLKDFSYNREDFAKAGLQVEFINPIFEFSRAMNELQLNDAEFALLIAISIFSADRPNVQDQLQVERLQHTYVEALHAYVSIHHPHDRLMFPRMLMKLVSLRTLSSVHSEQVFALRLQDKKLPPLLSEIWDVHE
human Peroxisome Proliferator-activated Receptor delta (PPARd), PPARD (gene 5467), sequence (Q03181 whole entry, looked up, the tested form may be a part): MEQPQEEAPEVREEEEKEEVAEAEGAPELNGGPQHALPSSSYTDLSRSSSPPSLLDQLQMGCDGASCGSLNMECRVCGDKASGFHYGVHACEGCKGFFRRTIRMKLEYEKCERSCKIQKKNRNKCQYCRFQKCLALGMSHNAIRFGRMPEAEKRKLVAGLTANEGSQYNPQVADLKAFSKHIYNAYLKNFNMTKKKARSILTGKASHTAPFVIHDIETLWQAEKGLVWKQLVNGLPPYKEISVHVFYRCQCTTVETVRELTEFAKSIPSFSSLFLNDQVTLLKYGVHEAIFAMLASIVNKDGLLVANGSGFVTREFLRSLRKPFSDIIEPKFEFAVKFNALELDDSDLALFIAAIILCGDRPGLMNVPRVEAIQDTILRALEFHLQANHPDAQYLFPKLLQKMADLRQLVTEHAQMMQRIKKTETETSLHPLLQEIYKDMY
Nuclear receptor subfamily 1 group I member 3 (Homo sapiens), sequence (Q14994 whole entry, looked up, the tested form may be a part): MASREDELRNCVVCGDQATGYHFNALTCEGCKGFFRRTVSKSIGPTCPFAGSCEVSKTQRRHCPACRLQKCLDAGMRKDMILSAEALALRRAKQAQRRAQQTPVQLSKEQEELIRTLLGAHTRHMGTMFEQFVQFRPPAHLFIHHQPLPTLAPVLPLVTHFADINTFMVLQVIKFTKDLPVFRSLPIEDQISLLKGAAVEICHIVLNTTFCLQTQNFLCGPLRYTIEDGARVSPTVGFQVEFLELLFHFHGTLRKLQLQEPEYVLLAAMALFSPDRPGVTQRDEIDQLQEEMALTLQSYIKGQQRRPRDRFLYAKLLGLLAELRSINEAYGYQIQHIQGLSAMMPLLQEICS
human RAR-related Orphan Receptor beta (RORb), RORB (gene 6096), sequence (Q92753 whole entry, looked up, the tested form may be a part): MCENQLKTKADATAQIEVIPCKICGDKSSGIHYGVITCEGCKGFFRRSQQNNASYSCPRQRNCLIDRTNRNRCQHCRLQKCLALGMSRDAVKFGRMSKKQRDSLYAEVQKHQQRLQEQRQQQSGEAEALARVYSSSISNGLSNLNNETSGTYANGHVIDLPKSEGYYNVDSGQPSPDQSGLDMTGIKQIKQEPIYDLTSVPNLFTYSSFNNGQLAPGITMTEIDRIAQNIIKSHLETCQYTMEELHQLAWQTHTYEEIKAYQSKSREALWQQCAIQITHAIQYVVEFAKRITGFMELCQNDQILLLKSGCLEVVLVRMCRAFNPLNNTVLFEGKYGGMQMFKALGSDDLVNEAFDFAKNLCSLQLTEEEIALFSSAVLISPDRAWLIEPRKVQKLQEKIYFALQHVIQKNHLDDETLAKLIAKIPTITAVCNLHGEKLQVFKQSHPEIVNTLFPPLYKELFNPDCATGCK
Retinoic acid receptor alpha (Homo sapiens), sequence (P10276 whole entry, looked up): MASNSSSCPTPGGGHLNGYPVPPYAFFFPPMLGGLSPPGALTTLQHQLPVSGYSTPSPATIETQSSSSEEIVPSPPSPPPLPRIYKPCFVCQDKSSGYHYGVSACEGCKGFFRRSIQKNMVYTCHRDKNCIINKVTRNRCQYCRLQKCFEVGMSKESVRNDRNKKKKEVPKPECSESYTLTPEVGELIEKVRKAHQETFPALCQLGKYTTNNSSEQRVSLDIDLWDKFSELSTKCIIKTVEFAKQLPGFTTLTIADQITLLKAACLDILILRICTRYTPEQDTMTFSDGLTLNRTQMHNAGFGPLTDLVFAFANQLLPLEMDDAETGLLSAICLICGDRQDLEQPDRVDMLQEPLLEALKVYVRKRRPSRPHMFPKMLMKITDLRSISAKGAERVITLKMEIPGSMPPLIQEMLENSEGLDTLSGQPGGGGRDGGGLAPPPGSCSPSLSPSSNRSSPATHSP
human RAR-related Orphan Receptor gamma (RORg), RORC (gene 6097), sequence (P51449 whole entry, looked up, the tested form may be a part): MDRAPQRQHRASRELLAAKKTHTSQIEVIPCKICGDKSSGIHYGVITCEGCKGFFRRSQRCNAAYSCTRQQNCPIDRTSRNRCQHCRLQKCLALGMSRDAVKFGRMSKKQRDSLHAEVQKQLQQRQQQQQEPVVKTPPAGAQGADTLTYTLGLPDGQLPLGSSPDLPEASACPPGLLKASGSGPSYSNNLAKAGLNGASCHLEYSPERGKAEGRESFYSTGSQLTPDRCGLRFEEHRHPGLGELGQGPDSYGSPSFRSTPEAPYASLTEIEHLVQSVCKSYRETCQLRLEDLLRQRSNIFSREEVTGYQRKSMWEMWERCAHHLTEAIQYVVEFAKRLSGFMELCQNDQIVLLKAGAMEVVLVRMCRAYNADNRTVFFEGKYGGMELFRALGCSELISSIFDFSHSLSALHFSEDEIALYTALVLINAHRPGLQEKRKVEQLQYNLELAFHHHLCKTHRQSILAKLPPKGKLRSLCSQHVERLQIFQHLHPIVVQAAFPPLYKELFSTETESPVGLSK

CCOC(=O)NC(=S)Nc1ccccc1NC(=S)NC(=O)OCC
inactive: [1] | [2] | [3] | [4] | [5] | [6] | [7] | [8] | [9] | [10]

CCC(Br)(CC)C(=O)NC(N)=O
inactive: [1] | [11] | [12] | [13] | [14] | [6] | [15]

Nc1ccc(-c2ccc(N)c(N)c2)cc1N
inactive: [1] | [11] | [12] | [16] | [4] | [14] | [6] | [7] | [17]

O=C(CCl)c1ccccc1
active: [3] 58.6 µM | [14] 62 µM
not listed: [6] | [11] | [17] | [19] | [20]
inactive: all other assays above

CC(C)(O)C#N
not listed: [2] | [4] | [5] | [12] | [14] | [16] | [18] | [20]
inactive: all other assays above

O=S(=O)(c1ccccc1)c1ccccc1
not listed: [2] | [4] | [5] | [7] | [8] | [14] | [19]
inactive: all other assays above

Nc1ccccc1C(=O)OCCc1ccccc1
inactive: [1] | [19] | [2] | [13] | [16] | [3] | [5] | [14] | [15] | [8] | [9]

CC[N+](=O)[O-]
inactive: [1] | [19] | [3] | [4] | [6] | [15] | [8]

S=c1[nH]c2ccccc2[nH]1
inactive: [1] | [19] | [20] | [3] | [7] | [15] | [8] | [9] | [17]

CCOP(=O)(OCC)Oc1ccc([N+](=O)[O-])cc1
not listed: [2] | [3] | [12] | [14] | [17] | [20]
inactive: all other assays above

[CH3][Sn]([Cl])([Cl])[Cl]
inactive: [1] | [19] | [2] | [13] | [3] | [5] | [14] | [15]

Nc1ccc([N+](=O)[O-])cc1N
active: [17] 50 µM
not listed: [2] | [3] | [8] | [10] | [11] | [15] | [18] | [19]
inactive: all other assays above
